In PubChem BioAssay (NCI):
Compounds without any hit were thinned out: in the full panel of roughly 79,000, 15% have a hit. Active and inactive are the calls of the source. Rule as the data show it: active = growth inhibition above about 70%; inactive = the rest.

Columns and labels:
[1] = NCI Yeast Anticancer Drug Screen. Data for the wt2 strain (AID 169);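 also: 0% = growth of vehicle-treated yeast cultures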; conditions: S. cerevisiae wt2 strain growth inhibition, active compounds read high
Outline: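 Against vehicle-treated controls, the growth of yeast exposed to each compound was compared, and the inhibition was recorded.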

[2] = NCI Yeast Anticancer Drug Screen. Data for the mlh1 strain (AID 171);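 also: 0% = growth of vehicle-treated control cultures of the same strain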; conditions: S. cerevisiae mlh1 strain growth inhibition, active compounds read high
Outline: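 Measured: yeast growth. Reference: vehicle-treated controls. Organism: strain with a defined alteration affecting DNA damage repair or cell cycle control, treated with compound.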

[3] = NCI Yeast Anticancer Drug Screen. Data for the sgs1 strain (AID 173);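 also: 0% = growth of vehicle-only control cultures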; conditions: S. cerevisiae sgs1 mutant, active compounds read high
Outline: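 Each compound was added to cultures of the altered yeast strain. Growth was recorded, and inhibition was derived by comparison with vehicle controls.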

[4] = NCI Yeast Anticancer Drug Screen. Data for the mlh1 rad18 strain (AID 175); conditions: S. cerevisiae mlh1 rad18 strain growth inhibition, active compounds read high
Outline: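 Genetically defined yeast (DNA repair-deficient) exposed to compounds; growth inhibition determined relative to vehicle.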

[5] = NCI Yeast Anticancer Drug Screen. Data for the rad18 strain (AID 177); conditions: S. cerevisiae rad18 mutant growth inhibition, active compounds read high
Outline: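 Vehicle-treated cultures served as the baseline for scoring compound-induced growth inhibition in DNA-repair-mutant yeast.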

[6] = NCI Yeast Anticancer Drug Screen. Data for the rad52 strain (AID 147);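 also: 0% = growth of vehicle-treated control cultures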; conditions: S. cerevisiae rad52 mutant growth inhibition, active compounds read high
Outline: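 The repair-mutant yeast strain was incubated with compounds, then growth was read and inhibition derived relative to vehicle.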

[7] = NCI Yeast Anticancer Drug Screen. Data for the wt1 strain (AID 149);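 also: 0% = growth of vehicle-treated wt1 cultures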; conditions: S. cerevisiae wt1 strain (SPY 50644) growth inhibition, active compounds read high
Outline: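 Using yeast strain wt1, compound-induced growth inhibition was determined against vehicle-treated cultures.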

[8] = NCI Yeast Anticancer Drug Screen. Data for the rad50EPP+ strain (AID 151);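 also: 0% = growth of vehicle-treated control cultures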; conditions: S. cerevisiae rad50 mutant strain, active compounds read high
Outline: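 Vehicle-normalised growth inhibition; rad50EPP+ yeast strain, altered in DNA damage repair, compound-treated.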

[9] = NCI Yeast Anticancer Drug Screen. Data for the mgt1 strain (AID 153); conditions: S. cerevisiae mgt1 mutant growth inhibition, active compounds read high
Outline: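 Vehicle-normalized growth inhibition is determined in mgt1 yeast, a strain selected for a defined alteration in DNA repair or cell cycle control.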

[10] = NCI Yeast Anticancer Drug Screen. Data for the rad50 strain (AID 155);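 also: 0% = growth of vehicle-only cultures of the same strain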; conditions: S. cerevisiae rad50 strain growth inhibition, active compounds read high
Outline: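 Relative growth inhibition (compound vs vehicle) was measured in yeast with a defined repair-gene alteration.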

[11] = NCI Yeast Anticancer Drug Screen. Data for the mec2-1 strain (AID 157); conditions: S. cerevisiae mec2-1 strain, active compounds read high
Outline: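 Mutant yeast (mec2-1) grown with compound; growth inhibition relative to vehicle control reported.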

[12] = NCI Yeast Anticancer Drug Screen. Data for the rad14 strain (AID 159);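 also: 0% = growth of vehicle-treated control cultures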; conditions: S. cerevisiae rad14 strain growth inhibition, active compounds read high
Outline: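 Screen for anticancer potential: a yeast strain altered in DNA damage repair is grown with compound, and reduced growth is quantified against vehicle controls.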

[13] = NCI Yeast Anticancer Drug Screen. Data for the sgs1 mgt1 strain (AID 161);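 also: 0% = growth of cultures given vehicle only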; conditions: S. cerevisiae sgs1 mgt1 strain, active compounds read high
Outline: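 Yeast cells carrying a defined DNA-repair defect were exposed to test compounds. Growth inhibition was measured relative to vehicle-treated controls.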

[14] = NCI Yeast Anticancer Drug Screen. Data for the CLN2oe strain (AID 163);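 also: 0% = growth of vehicle-only control cultures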; conditions: S. cerevisiae CLN2oe strain, active compounds read high
Outline: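 Compounds are applied to yeast harbouring a defined cell-cycle control change; reduced growth compared with vehicle-treated controls gives the value.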

[15] = NCI Yeast Anticancer Drug Screen. Data for the cln2 rad14 strain (AID 165);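 also: 0% = growth equal to vehicle treated cultures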; conditions: S. cerevisiae cln2 rad14 strain, active compounds read high
Outline: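 Readout is yeast growth inhibition versus vehicle-treated controls, using a strain with cln2 and rad14 alterations exposed to compound.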

[16] = NCI Yeast Anticancer Drug Screen. Data for the bub3 strain (AID 167); conditions: S. cerevisiae bub3 mutant strain, active compounds read high
Outline: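 Screening used yeast with an engineered genetic alteration affecting cell cycle control. Compound-exposed cultures were compared with vehicle cultures, and reduced growth was taken as inhibition.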

[17] = at 5.0 µM (retest, dose inferred, filed as 0.5)
[18] = at 50.0 µM (retest, dose inferred, filed as 5.0)

Measured: growth inhibition

O=S(=O)(NC1CCCC(c2ccccc2)C1)c1ccccc1 (centres undefined)
active: [1]; at 100.0 µM 90% | [2]; at 100.0 µM 82% | [3]; at 100.0 µM 97% | [4]; [18] 76% | [5]; at 100.0 µM 93%
inactive: [1]; at 1.2 µM -4% | [1]; at 3.7 µM -7% | [1]; at 11.0 µM -3% | [1]; at 33.0 µM -6% | [2]; at 1.2 µM -2% | [2]; at 3.7 µM 0% | [2]; at 11.0 µM -1% | [2]; at 33.0 µM 3% | [3]; at 1.2 µM -4% | [3]; at 3.7 µM 4% | [3]; at 11.0 µM -2% | [3]; at 33.0 µM 1% | [4]; [17] -26% | [4]; at 50.0 µM 57.8% | [5]; at 1.2 µM 0% | [5]; at 3.7 µM -2% | [5]; at 11.0 µM 1% | [5]; at 33.0 µM 3%

Fc1cc(F)c(F)c(S)c1F
active: [6]; at 100.0 µM 98% | [7]; at 100.0 µM 97% | [8]; at 33.0 µM 90% | [8]; at 100.0 µM 98% | [9]; at 100.0 µM 97% | [10]; [18] 91% | [10]; at 50.0 µM 87.9% | [10]; at 100.0 µM 97% | [11]; [18] 97% | [11]; at 50.0 µM 92.3% | [11]; at 100.0 µM 99% | [12]; at 100.0 µM 96% | [13]; [18] 89% | [13]; at 50.0 µM 83.7% | [14]; at 100.0 µM 98% | [15]; [18] 83% | [15]; at 50.0 µM 79.5% | [16]; at 33.0 µM 84% | [16]; [18] 98% | [16]; at 50.0 µM 90.9% | [16]; at 100.0 µM 99% | [1]; at 100.0 µM 98% | [2]; at 33.0 µM 72% | [2]; at 100.0 µM 98% | [3]; at 100.0 µM 98% | [4]; [18] 99% | [4]; at 50.0 µM 74.5% | [5]; at 100.0 µM 96%
inactive: [6]; at 1.2 µM -44% | [6]; at 3.7 µM -10% | [6]; at 11.0 µM -38% | [6]; at 33.0 µM 29% | [7]; at 1.2 µM -31% | [7]; at 3.7 µM -26% | [7]; at 11.0 µM -39% | [7]; at 33.0 µM 36% | [8]; at 1.2 µM -51% | [8]; at 3.7 µM -18% | [8]; at 11.0 µM 45% | [9]; at 1.2 µM -78% | [9]; at 3.7 µM -74% | [9]; at 11.0 µM -56% | [9]; at 33.0 µM 48% | [10]; at 1.2 µM -43% | [10]; at 3.7 µM -28% | [10]; [17] -12% | [10]; at 11.0 µM -32% | [10]; at 33.0 µM 25% | [11]; at 1.2 µM -56% | [11]; at 3.7 µM -55% | [11]; [17] -19% | [11]; at 11.0 µM -6% | [11]; at 33.0 µM 10% | [12]; at 1.2 µM -47% | [12]; at 3.7 µM -44% | [12]; at 11.0 µM -40% | [12]; at 33.0 µM 4% | [13]; [17] -1% | [14]; at 1.2 µM -29% | [14]; at 3.7 µM -20% | [14]; at 11.0 µM 8% | [14]; at 33.0 µM 69% | [15]; [17] 43% | [16]; at 1.2 µM -9% | [16]; at 3.7 µM -4% | [16]; [17] 12% | [16]; at 11.0 µM 26% | [1]; at 1.2 µM -48% | [1]; at 3.7 µM -46% | [1]; at 11.0 µM -32% | [1]; at 33.0 µM 56% | [2]; at 1.2 µM -34% | [2]; at 3.7 µM -27% | [2]; at 11.0 µM 0% | [3]; at 1.2 µM -34% | [3]; at 3.7 µM -37% | [3]; at 11.0 µM -27% | [3]; at 33.0 µM 54% | [4]; [17] 9% | [5]; at 1.2 µM -43% | [5]; at 3.7 µM -34% | [5]; at 11.0 µM -12% | [5]; at 33.0 µM 48%

ClCCCOc1c(Cl)cc(Cl)cc1Cl
inactive: [6]; at 1.2 µM -2% | [6]; at 3.7 µM 2% | [6]; at 11.0 µM 5% | [6]; at 33.0 µM -3% | [6]; at 100.0 µM 10% | [7]; at 1.2 µM -1% | [7]; at 3.7 µM -2% | [7]; at 11.0 µM -3% | [7]; at 33.0 µM -5% | [7]; at 100.0 µM -1% | [8]; at 1.2 µM -4% | [8]; at 3.7 µM 4% | [8]; at 11.0 µM 13% | [8]; at 33.0 µM 10% | [8]; at 100.0 µM 32% | [9]; at 1.2 µM 0% | [9]; at 3.7 µM -1% | [9]; at 11.0 µM -2% | [9]; at 33.0 µM -1% | [9]; at 100.0 µM 1% | [10]; at 1.2 µM -2% | [10]; at 3.7 µM 4% | [10]; [17] 1% | [10]; at 11.0 µM 5% | [10]; at 33.0 µM 0% | [10]; [18] 13% | [10]; at 50.0 µM -7.15% | [10]; at 100.0 µM 10% | [11]; at 1.2 µM -2% | [11]; at 3.7 µM -2% | [11]; [17] -27% | [11]; at 11.0 µM -2% | [11]; at 33.0 µM -1% | [11]; [18] -12% | [11]; at 50.0 µM 8.65% | [11]; at 100.0 µM 1% | [12]; at 1.2 µM -4% | [12]; at 3.7 µM 2% | [12]; at 11.0 µM 5% | [12]; at 33.0 µM 1% | [12]; at 100.0 µM 13% | [13]; [17] 17% | [13]; [18] 15% | [13]; at 50.0 µM -2.55% | [14]; at 1.2 µM 1% | [14]; at 3.7 µM 0% | [14]; at 11.0 µM 0% | [14]; at 33.0 µM 1% | [14]; at 100.0 µM 5% | [15]; [17] 16% | [15]; [18] 25% | [15]; at 50.0 µM 29.6% | [16]; at 1.2 µM 0% | [16]; at 3.7 µM 1% | [16]; [17] 14% | [16]; at 11.0 µM -2% | [16]; at 33.0 µM -1% | [16]; [18] 13% | [16]; at 50.0 µM 0.6% | [16]; at 100.0 µM 0% | [1]; at 1.2 µM -7% | [1]; at 3.7 µM 1% | [1]; at 11.0 µM -7% | [1]; at 33.0 µM -2% | [1]; at 100.0 µM -8% | [2]; at 1.2 µM -2% | [2]; at 3.7 µM 0% | [2]; at 11.0 µM 3% | [2]; at 33.0 µM -1% | [2]; at 100.0 µM 9% | [3]; at 1.2 µM -15% | [3]; at 3.7 µM -22% | [3]; at 11.0 µM -21% | [3]; at 33.0 µM -5% | [3]; at 100.0 µM 10% | [4]; [17] 15% | [4]; [18] 60% | [4]; at 50.0 µM 27.1% | [5]; at 1.2 µM -4% | [5]; at 3.7 µM 12% | [5]; at 11.0 µM 12% | [5]; at 33.0 µM -2% | [5]; at 100.0 µM 6%
